Where “and” joins values, the source holds several entries; their conditions need not be identical. Identical values can stand only once. About 83,000 compounds went through this panel and 20% of them were active in at least one assay; those are over-represented in the sample as a whole.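 Note: values are percent growth. 100 is the growth of untreated cells, values between 100 and 0 indicate rising inhibition; between -100 and 0 indicates cell death.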 Unmarked numbers belong to inactive results. Calls of active or inactive are those of the source. Rule for the calls: active = growth percent below 10; inactive = the rest.
How the values were obtained:
Experiment in all cases: NCI-60 one-dose screen, 48 h (100 = growth as untreated, 0 = no growth, -100 = all killed)
Conditions in all cases: 10 µM unless noted
NCI-H23 lung = test system: NCI-H23 lung
NCI-H226 lung = test system: NCI-H226 lung
NCI-H322M lung = test system: NCI-H322M lung
HOP-62 NSCLC = test system: HOP-62 NSCLC
NCI-H460 lung = test system: NCI-H460 lung
HOP-92 NSCLC = test system: HOP-92 NSCLC
NCI-H522 lung = test system: NCI-H522 lung
A549/ATCC NSCLC = test system: A549/ATCC NSCLC
786-0 renal = test system: 786-0 renal
COLO 205 colon = test system: COLO 205 colon

Structure (SMILES) | growth (NCI-H23 lung) | growth (NCI-H226 lung) | growth (NCI-H322M lung) | growth (HOP-62 NSCLC) | growth (NCI-H460 lung) | growth (HOP-92 NSCLC) | growth (NCI-H522 lung) | growth (A549/ATCC NSCLC) | growth (786-0 renal) | growth (COLO 205 colon)
COc1ccc(CN)cc1OC | 101% and 104% | 113% and 105% | 135% and 96.9% | 107% and 101% | 124% and 102% | 108% | 107% and 98.5% | 108% and 102% | 105% and 101% | 122% and 109%
C[C@]12CCC(=O)C[C@@H]1CC[C@@H]1[C@@H]2CC[C@]2(C)[C@@H](OC(=O)N(CCCl)N=O)CC[C@@H]12 | 29.5% | 45.8% | 49.3% | 23.9% | -64% (active) | -8.11% (active) | 22.3% | 28.2% | 14.2% | 31.8%
CO[C@@H]([CH2][Hg][O]C(=O)c1ccccc1)[C@@H]([CH2][Hg][O]C(=O)c1ccccc1)OC | 102% | 93.2% | 105% | 81.8% | 103% | 114% | -53.9% (active) | 95.6% | 101% | 84.8%
COC12CC3C4=CCOC5CC(=O)N6c7ccccc7C1(CCN2C4)C6C53 (stereo not given) | 102% | 103% | 109% | 99.1% | 109% | 102% | 89.9% | 91.2% | 99.1% | 105%
CCC(=O)C(CC(C)N1CCCCCC1)(c1ccccc1)c1ccccc1 (stereo not given) | 91.6% | 92.6% | 84.7% | 85.6% | 103% | 65.9% | 83% | 87.8% | 87.4% | 93%
CC[C@H](C)[C@H](NC(=O)[C@H]1CCCCN1C)C(=O)N(C)[C@H](C(=O)NC12CC(C(=O)N[C@@H](Cc3ccccc3)C[C@H](C)C(=O)OC)(C1)C2)C(C)C | 97.7% | 98.8% | 91.9% | 92.8% | 101% | 98.4% | 74.2% | 92% | 103% | 110%
CC/C(Cc1ccccc1)=C(\c1ccc(OCCN2CCCC2)cc1)c1ccc(OC(=O)NCc2ccccc2)cc1 | 90.8% | 92.1% | 84.9% | 76.7% | -45.2% (active) | 38.6% | 81.5% | 42.4% | 20.7% | -66.6% (active)
C[C@]12CC[C@H]3[C@@H](C[C@@H]4SC(Nc5cccc(F)c5)=N[C@@]45CC(=O)CC[C@]35C)[C@@H]1CCC2=O | 55.1% | 71.9% | 55.8% | 20.4% | 52% | 68.9% | -43.7% (active) | 35.4% | -13.9% (active) | 47.6%
Nc1cccnc1 | 109% | 107% | 105% | 104% | 115% | 101% | 91.6% | 106% | 109% | 115%
CCCCCCCCCCCCCCCCCC1OCC(COC(=O)O[C@@H](C(=O)O[C@H]2C[C@@]3(O)[C@@H](OC(=O)c4ccccc4)[C@@H]4[C@]5(OC(C)=O)CO[C@@H]5C[C@H](O)[C@@]4(C)C(=O)[C@H](OC(C)=O)C(=C2C)C3(C)C)[C@@H](NC(=O)c2ccccc2)c2ccccc2)O1 (stereo not given in full) | 40.3% | 53.4% | 58.8% | 60.5% | 18.2% | 94.8% | 48.6% | 53.2% | 80.9% | 24.7%
CCCC[C@H]1C(=O)O[C@H](C)[C@H](NC(=O)c2cccc(NC=O)c2O)C(=O)O[C@@H](C)[C@@H]1OC(=O)CC(C)C | 42% | 44.1% | 66.3% | 48.4% | 19.9% | 32.9% | 51.2% | 11.5% | 44.8% | 42.2%
N[C@@H](CCC(=O)CCl)C(=O)O | 97.3% [20 µM] | 104% [20 µM] | 98.1% [20 µM] | 95.9% [20 µM] | 106% [20 µM] | 84.6% [20 µM] | 77.1% [20 µM] | 102% [20 µM] | 101% [20 µM] | 106% [20 µM]
